Results filed as inconclusive are left out. The source made the active and inactive calls. Calls come from the whole dose curve; as a rule, active = well fitted activation curve with a large enough effect in the repeat runs; inconclusive = weak or mixed curves; inactive = flat fitted curve, though single readings scatter.
% is set by controls: 0 for no effect and ±100 for the full control effect; potency is the fitted concentration of half-maximal effect.

The nature of the experiment: A CellTox Green Cytotoxicity Assay to monitor cytotoxicity in HEK293 cells - 8 hour (AID 1224884). Note: nearly all actives have a fitted effect of over 35% in size. The following applies: CellTox Green fluorescence; series mostly up to 76.8 µM; cytotoxicity increase: at the top concentration. In a few lines: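 HEK293 cells, 600/well, were preincubated 5 hours and then exposed to compounds at 37 C for up to 40 hours. A cell-impermeant cyanine dye staining dead-cell DNA was read by fluorescence at 0, 8, 16, 24, 32 and 40 h time points.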
With `Cc1ccc(Cl)c(N)c1Cl`, the “cytotoxicity increase” value was 9.99% (inactive).
With `O=C1OC(O)C(C(Cl)Cl)=C1Cl` (stereo not drawn), the “cytotoxicity increase” value was -10.2% (inactive).
As to `COc1cc(/C=C/C(=O)CC(=O)/C=C/c2ccc(O)c(OC)c2)ccc1O`, the Potency is 49.3 µM (active).
As to `Cc1cc(Br)ccc1NC(=O)CCl`, the “cytotoxicity increase” value was -5.11% (inactive).
For `C=CCc1cc(S(=O)(=O)c2ccc(O)c(CC=C)c2)ccc1O`, the “cytotoxicity increase” value is 2.12% (inactive).
On to `c1ccc2cc3c4ccccc4c4ccccc4c3cc2c1`, for which the “cytotoxicity increase” value is -0.222% (inactive).
Regarding `CN(C/C=C/c1ccccc1)Cc1cccc2ccccc12`, the Potency was 19 µM (active).
For the compound `O=C(CCN1CCC(c2ccccc2)C1)c1ccc2c(c1)OCCO2` (stereo not drawn), the “cytotoxicity increase” value is -5.29% [at 35.3 µM] (inactive).
For the compound `O=C1CCC/C=C\CCCCCCCCCC1`, the “cytotoxicity increase” value is -2.04% (inactive).
With `COc1cc([C@@H]2c3cc4c(cc3[C@@H](O[C@@H]3O[C@@H]5CO[C@@H](C)O[C@H]5[C@H](O)[C@H]3O)[C@H]3COC(=O)[C@H]23)OCO4)cc(OC)c1O`, the “cytotoxicity increase” value is -9.52% (inactive).
Still for that read-out and setting: the same measure for `COc1c(Br)cc(Br)c(C)c1Br`: -1.68% (inactive).
As for `N#Cc1ccc(C/C(=N/NC(=O)Nc2ccc(OC(F)(F)F)cc2)c2cccc(C(F)(F)F)c2)cc1`, the “cytotoxicity increase” value was 7.85% (inactive).
`O=C(CCCCCCCCc1cccnc1)N1CCC(C=C(c2ccccc2)c2ccccc2)CC1`: the “cytotoxicity increase” value is 1.57% (inactive).
As to `c1ccc(C[P+](c2ccccc2)(c2ccccc2)c2ccccc2)cc1`, the “cytotoxicity increase” value was -1.84% (inactive).
Consider `CCCCCCCC/C=C\CCCCCCCC(=O)N(CCO)CCO`, for which the “cytotoxicity increase” value is 21.3% (inactive).
In the case of `O=S(=O)(c1ccc(OCc2ccccc2)cc1)c1ccccc1O`, the “cytotoxicity increase” value was -6.5% (inactive).
For `CC1=C(/C=C/C(C)=C/C=C/C(C)=C\C(=O)O)C(C)(C)CCC1`, the “cytotoxicity increase” value is 0.71% (inactive).
For `CCCCCCCCCCCCCCCCC(C(=O)O)C(O)(CC(=O)O)C(=O)O` (stereo not drawn), the “cytotoxicity increase” value is 8.35% [at 35.3 µM] (inactive).
